{"source": "PubChem BioAssay (Tox21)", "note": "Records with an inconclusive call do not appear. Calls of active or inactive are those of the source. Calls follow the shape of the dose curve; as a rule, active = well fitted cell-killing curve with a large enough effect in the repeat runs; inconclusive = weak or mixed curves, or effect the other way; inactive = no such curve, though single readings can be large or run the other way. % is scaled to controls: 0 for no effect and ±100 for the full control effect.", "data": [{"experiment": "qHTS assay for identifying genotoxic compounds that show differential cytotoxicity against isogenic chicken DT40 cell lines with known DNA damage response pathways - Rev3 mutant cell line (AID 743014); also: nearly all actives have a fitted effect of over 55% in size", "settings": "chicken DT40 Rev3-/- viability, CellTiter-Glo, 40 h; series mostly up to 68.4 µM; activity, negative = cytotoxicity: at the top concentration", "description": "National Center for Advancing Translational Sciences [NCATS]\nNIH Chemical Genomics Center [NCGC]\nU.S. Environmental Protection Agency [EPA]\nNational Institutes of Environmental Health Sciences [NIEHS]\nNational Toxicology Program [NTP]\nU.S. Food and Drug Administration [FDA]\nDNA repair pathways play a critical role in cellular homeostasis by repairing DNA damage induced by endogenous processes and xenobiotics. Isogenic chicken DT40 cell lines deficient in different DNA repair pathways can be used to identify genotoxic compounds and aid in characterizing the nature of the DNA damage induced. Two DNA repair-deficient cell lines with disrupted genes, Rad54/Ku70 or Rev3, were used to screen the Tox21 10K compound library. Possible genotoxicity was based on the presence of a significant increase in cytotoxicity in one or more of the DNA repair-deficient cell lines compared to that observed in the parental DNA repair-proficient cell line. CellTiter Glo viability assay (Promega, Madison, WI) was used to measure cell viability in these cells after compound treatment. This assay includes the data from the Rev3 mutant cell line.\nTox21 Assay Protocol Summary:\n300 DT40 mutant cells in 5 uL/well were dispensed into white, solid-bottom 1536-well plates using a Multidrop Combi (ThermoFisher Scientific, Waltham, MA) dispenser. After the assay plates were incubated at 37 C/5% CO2 for approximately 0.5 hour, 23 nL of compounds dissolved in DMSO, positive controls or DMSO only was transferred into the assay plate by a pintool work station (Kalypsys, San Diego, CA). The assay plates were incubated at 37 C/5% CO2 for 40 hours. After 5 uL per well of CellTiter-Glo reagent was added into each well of the assay plates, the plates were incubated for 30 min at room temperature and the luminescence intensity of the plates was measured using a ViewLux (PerkinElmer, Shelton, CT) plate reader.", "values": [{"smiles": "CCOc1cccc(N)c1", "activity, negative = cytotoxicity": "2.97% (inactive)"}, {"smiles": "C=CCSSCCC", "activity, negative = cytotoxicity": "6.34% (inactive)"}, {"smiles": "O=Cc1ccccc1Cl", "activity, negative = cytotoxicity": "9.24% (inactive)"}, {"smiles": "COc1nc(N)nc2nc[nH]c12", "activity, negative = cytotoxicity": "0.467% (inactive)"}, {"smiles": "CC1(C)[C@H]2CC[C@](C)(C2)[C@H]1O", "activity, negative = cytotoxicity": "-8.6% [at 95 µM] (inactive)"}, {"smiles": "CCC/C=C(\\C=O)CC", "activity, negative = cytotoxicity": "-24.8% (inactive)"}, {"smiles": "CCO", "activity, negative = cytotoxicity": "9.06% [at 95 µM] (inactive)"}, {"smiles": "CC(=O)CC(=O)Nc1ccc(C)cc1C", "activity, negative = cytotoxicity": "-2.66% (inactive)"}, {"smiles": "CN1CCOC(c2ccccc2)c2ccccc2C1", "note": "(stereo not given)", "activity, negative = cytotoxicity": "-10.1% [at 31.4 µM] (inactive)"}, {"smiles": "CN(C)CCOC(=O)C(c1ccccc1)C1(O)CCCC1", "note": "(stereo not given)", "activity, negative = cytotoxicity": "4.26% (inactive)"}, {"smiles": "OCC(O)CN1CCN(c2ccccc2)CC1", "note": "(stereo not given)", "activity, negative = cytotoxicity": "1.84% (inactive)"}, {"smiles": "CC1(C)O[C@H]2CC(=O)OC[C@]23[C@H]2CC[C@@]4(C)[C@H](c5ccoc5)OC(=O)[C@H]5O[C@]54[C@]2(C)C(=O)C[C@@H]13", "activity, negative = cytotoxicity": "7.63% (inactive)"}, {"smiles": "CC(C)Nc1ccccc1", "activity, negative = cytotoxicity": "-7.14% (inactive)"}, {"smiles": "CCCCOC(=O)[C@H](C)O", "activity, negative = cytotoxicity": "13.1% (inactive)"}, {"smiles": "CC(N)CCCC(C)(C)O", "note": "(stereo not given)", "activity, negative = cytotoxicity": "0.978% (inactive)"}, {"smiles": "O=C=NCC1CCCC(CN=C=O)C1", "note": "(stereo not given)", "activity, negative = cytotoxicity": "-22.3% (inactive)"}, {"smiles": "c1ccc(-c2nn[nH]n2)cc1", "activity, negative = cytotoxicity": "-7.43% (inactive)"}, {"smiles": "C=C(C)C1CC=C(C)C(=O)C1", "note": "(stereo not given)", "activity, negative = cytotoxicity": "-11.6% (inactive)"}, {"smiles": "CCCCCCCCCCCCCCCCCCOCCO", "activity, negative = cytotoxicity": "6.12% [at 31.4 µM] (inactive)"}, {"smiles": "c1ccc2c(CC3=NCCN3)cccc2c1", "Potency": "inactive"}, {"smiles": "CC1=C(C(=O)O)N2C(=O)[C@@H](NC(=O)[C@H](N)C3=CCC=CC3)[C@H]2SC1", "activity, negative = cytotoxicity": "0.052% (inactive)"}, {"smiles": "O=C(O)CNC(=O)CNC(=O)CNC(=O)CSC(=O)c1ccccc1", "activity, negative = cytotoxicity": "3.15% (inactive)"}, {"smiles": "CCCCC1CCC(O)CC1", "note": "(stereo not given)", "activity, negative = cytotoxicity": "9.36% (inactive)"}, {"smiles": "CCCCCCCCCCCCCCCCCC#N", "activity, negative = cytotoxicity": "4.81% [at 95 µM] (inactive)"}, {"smiles": "CCC(=O)c1c(O)cc(O)cc1O", "activity, negative = cytotoxicity": "2.82% (inactive)"}, {"smiles": "O=Cc1cc2ccccc2o1", "activity, negative = cytotoxicity": "-1.02% (inactive)"}, {"smiles": "CC(C)Cn1cnc2c1c(=O)n(C)c(=O)n2C", "activity, negative = cytotoxicity": "-18.9% (inactive)"}, {"smiles": "N#CCC(=O)NN", "activity, negative = cytotoxicity": "-4.91% (inactive)"}, {"smiles": "N[C@@H](CSCCCO)C(=O)O", "activity, negative = cytotoxicity": "5.73% (inactive)"}, {"smiles": "CC(=O)c1cc(C)oc1C", "activity, negative = cytotoxicity": "-0.348% [at 95 µM] (inactive)"}, {"smiles": "CC(Oc1cc(Cl)ccc1Cl)C(=O)O", "note": "(stereo not given)", "activity, negative = cytotoxicity": "-29.9% (inactive)"}, {"smiles": "CCCCSCCCC", "activity, negative = cytotoxicity": "-4.4% (inactive)"}, {"smiles": "C=CC/C=C/C", "activity, negative = cytotoxicity": "-3.01% [at 95 µM] (inactive)"}, {"smiles": "CC1=C(C(=O)O)N2C(=O)[C@@H](NC(=O)[C@H](N)c3ccccc3)[C@H]2SC1", "activity, negative = cytotoxicity": "-1.66% (inactive)"}, {"smiles": "COC(=O)/C=C\\C(=O)O", "activity, negative = cytotoxicity": "-10.8% (inactive)"}, {"smiles": "C=CCCCCCCCCC(=O)OCCCC", "activity, negative = cytotoxicity": "0.543% (inactive)"}, {"smiles": "CC1CC(=O)CC(C)(C)C1", "note": "(stereo not given)", "activity, negative = cytotoxicity": "-21.2% (inactive)"}, {"smiles": "CCCC(=O)Nc1ccc(OCC(O)CNC(C)C)c(C(C)=O)c1", "note": "(stereo not given)", "activity, negative = cytotoxicity": "11.6% [at 31.4 µM] (inactive)"}, {"smiles": "Cn1nnc2c(C(N)=O)ncn2c1=O", "activity, negative = cytotoxicity": "-10.9% (inactive)"}, {"smiles": "CC1OCCC1=O", "note": "(stereo not given)", "activity, negative = cytotoxicity": "-5.5% (inactive)"}]}]}
